The panel holds about 79,000 compounds, 15% with a hit somewhere; the sample as a whole holds those more often. Values without a mark were called inactive. The source made the active and inactive calls. No stated cut-off is given here; in the data, active means growth inhibition above about 70%; inactive means the rest. Where a SMILES comes first, the peptide text is derived from it. The star is where a group is joined. Boc = CC(C)(C)OC(=O)*; OtBu = CC(C)(C)O*
Legend:
[1] = NCI Yeast Anticancer Drug Screen. Data for the rad50 strain (AID 155);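 further: 0% = growth of vehicle-only cultures of the same strain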; settings: S. cerevisiae rad50 strain growth inhibition; at 50.0 µM; active compounds read high
In short: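 A DNA repair-deficient yeast mutant serves as the test organism; compound-induced growth inhibition is calculated against vehicle-treated cells.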

[2] = NCI Yeast Anticancer Drug Screen. Data for the mec2-1 strain (AID 157); settings: S. cerevisiae mec2-1 strain, at 50.0 µM, active compounds read high
In short: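 Cells of the genetically defined mec2-1 yeast strain are incubated with test compound. Inhibition of growth is calculated against vehicle-treated controls.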

[3] = NCI Yeast Anticancer Drug Screen. Data for the sgs1 mgt1 strain (AID 161);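 further: 0% = growth of cultures given vehicle only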; settings: S. cerevisiae sgs1 mgt1 strain, at 50.0 µM, active compounds read high
In short: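 Inhibition of yeast growth, normalised to vehicle-treated controls, is reported for a strain bearing genetic alterations in DNA damage repair.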

[4] = NCI Yeast Anticancer Drug Screen. Data for the cln2 rad14 strain (AID 165);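 further: 0% = growth equal to vehicle treated cultures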; settings: S. cerevisiae cln2 rad14 strain, at 50.0 µM, active compounds read high
In short: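 The screen exposed genetically defined yeast (cln2 rad14) to test compounds and scored growth inhibition relative to vehicle-treated controls.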

[5] = NCI Yeast Anticancer Drug Screen. Data for the bub3 strain (AID 167); settings: S. cerevisiae bub3 mutant strain, at 50.0 µM, active compounds read high
In short: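 Inhibition values come from growth of compound-treated mutant yeast normalised to vehicle-treated controls.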

[6] = NCI Yeast Anticancer Drug Screen. Data for the mlh1 rad18 strain (AID 175); settings: S. cerevisiae mlh1 rad18 strain growth inhibition; at 50.0 µM; active compounds read high
In short: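 Compound-treated yeast growth, normalised to vehicle controls. Strain bears defined DNA repair mutations.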

Compound | growth inhibition [1] | growth inhibition [2] | growth inhibition [3] | growth inhibition [4] | growth inhibition [5] | growth inhibition [6]
O=C1CSSCC(=O)NCCCN1 | 2.25% | 1.15% | -5.35% | 0.8% | 2.55% | 28.2%
CCOC(=O)N1CC2CCc3c(ccc4ccccc34)N2C1=O (stereo unspecified) | -2.35% | 10.5% | -4.5% | -3.6% | 7.4% | 14.2%
CNC(=O)OCC#CCOC(=O)NC | -17.5% | -9.9% | -23.2% | -4.85% | -10.5% | -25.1%
N=C(N)n1ncc(Cl)c(Cl)c1=O | 30.8% | 36.2% | 33.9% | 30.4% | 38.9% | 41.5%
O=S(=O)(O)c1ccc(O)c2ncccc12 | 20.2% | 16.4% | 23.6% | 21.4% | 12.1% | 25.9%
CN(C)c1ccc(/C=N/NC(=O)NN)cc1 | 6.2% | -12.3% | -23.3% | -2.85% | -2.15% | -15.9%
O=P(O)(O)OC1OC(n2cnc3c(NCc4ccc(F)cc4)ncnc32)C(O)C1O (stereo unspecified) | 0.3% | 2.3% | -13.1% | -18.2% | 2% | -25.7%
CC1(CBr)COC(c2ccccc2)(c2ccccc2)OC1 | 18.1% | -2.4% | 20.6% | -31.4% | -22.2% | 28.5%
O=C(O)c1c(I)cc(I)c(O)c1I | -1% | -13.5% | 1.75% | 7.65% | 10.9% | -6.9%
COc1cc(C)c(C(=O)c2ccccc2NS(=O)(=O)c2ccc(C)cc2)cc1OC | 7.6% | -0.7% | -1.5% | 22.6% | -2.95% | 9.1%
Cc1cc2c(cc1C)C(=O)c1ccccc1C2=O | -29.3% | -36.1% | -15.1% | -6.7% | -30.7% | -21.8%
OC(CCNC12CC3CC(CC(C3)C1)C2)c1ccccc1 (stereo unspecified) | 29.8% | 22.4% | 59.2% | 50.5% | 33.4% | 53.6%
Cc1cc(=O)c2ccccc2n1CCCCCCCCCCn1c(C)cc(=O)c2ccccc21 | -12.1% | -0.25% | -17% | -21.9% | -26.6% | 26.4%
Cc1cccc(-c2c3ccccc3cc3ccccc23)c1 | 6.35% | 14.2% | 7.55% | -3.1% | 2.35% | 11.6%
CCOC(=O)[C@H](C)OC(=O)[C@@](C)(NC(=O)c1ccccc1C(=O)OC)[C@@H]1NC=C(C(=O)OC)CS1 | -2.15% | 26.9% | 11.2% | 14.4% | 29% | 5.8%
CCCCCCCCCCCCCCCCOc1ccc(S(=O)(=O)N/N=c2/sc(-c3ccccc3Cl)nn2C)cc1C(=O)O | -18.6% | -20.2% | 13.3% | -18.2% | 6.9% | -4.15%
CC(C)(O)CC(=O)/C=C\c1ccc2c(c1)OCO2 | 25.9% | 27.9% | 10.1% | -11.9% | -4.4% | 4.35%
N#CNC1=NC(N)C(c2nc3ccccc3[nH]2)=C(CCCC(=O)Nc2cccc([N+](=O)[O-])c2)N1 (stereo unspecified) | 17.1% | 17.1% | 5.45% | 25.9% | 35.9% | 5.65%
CC(C)(C)OC(=O)CC(NC(=O)OC(C)(C)C)C(=O)NC(Cc1ccccc1)C(N)=O (stereo unspecified) (Boc-Asp(OtBu)-Phe-NH2; configuration not given here) | -23.1% | 6.85% | -3.85% | 35.5% | 13.5% | -11.3%
CCN(CCO)CC(O)Cn1cnc2c(N)ncnc21 (stereo unspecified) (tested in a mixture with another compound) | -10.6% | 26.2% | -11.8% | 31.4% | -1.95% | 17.4%
O=C(Oc1ccccc1)N1CCCSC1=S | 19.4% | -14.3% | 5.35% | 31.4% | 16.2% | 51.2%

Compound | growth inhibition [1] | growth inhibition [2] | growth inhibition [3] | growth inhibition [4] | growth inhibition [5] | growth inhibition [6]
CC(C(=O)O)N(C)C(=O)OCc1ccccc1 (stereo unspecified) | -3.95% | -21.1% | 1.55% | -18.8% | -11.8% | -4.5%
COc1cc2cc3c(c(O)c2c(O)c1/C=C/C(C)C)C(=O)CC(C)(OC(C)=O)C3 (stereo unspecified) | 36.3% | 8.95% | 36.5% | 30.4% | 18.8% | 74.2% (active)
CSCNC(=O)Nc1ccccc1 | 30.4% | 33.9% | 19.1% | 0.25% | 15% | 8.9%
CON | -16.2% | -5.35% | 2.4% | -13.1% | 0.3% | -12.2%
O=c1[nH]cnc2nc(-c3cccc([N+](=O)[O-])c3)[nH]c12 | -1% | 30.9% | 12.9% | -13.8% | 5.4% | 24.9%
Cc1ccc2[nH]c(=O)[nH]c2c1 | -13.6% | -6.2% | -0.25% | -5.3% | 2.15% | -22.4%
CCN(CC)CCOC(=O)c1ccc(NC(=O)Nc2ccc(Br)cc2)cc1 | 4.6% | -4.95% | 30.1% | 0.25% | 8.05% | 11.2%
CC(=O)N(C)CCCCCCN(C)C(C)=O | 8.95% | 8.05% | 10.7% | 3.05% | 7.2% | 9.35%
Cc1ccc(Cl)c(NC(=O)C(=O)C(C(=O)c2ccncc2)C2OC(=O)c3ccccc32)c1 (stereo unspecified) | -14.6% | -26.1% | -37.1% | 6.45% | -5.85% | -17.9%
CN1CCN(C(=O)NC(C)(C)C)CC1 | -1.45% | -6.6% | -8.35% | -88.8% | -1.9% | -17.7%
COc1ccc(C2OCCC(C)O2)cc1OC (stereo unspecified) | -14.6% | -12.8% | -19.7% | -48.8% | -33.5% | -14.8%
Cc1cc(=O)oc2ccccc12 | 8.8% | 0.6% | 10.9% | -3.1% | 4.6% | 1.55%
CC(C)Cn1cnc2c(SCc3ccccn3)nc(N)nc21 | -6.45% | -17.4% | -10.2% | -30.6% | -48.5% | -17.4%
N#CC(C#N)CN(C1=NCCO1)c1cccc2c1CCCC2 | -16.6% | 8.4% | -3.6% | -24.6% | -12.4% | 14.3%
CCC(c1ccc(N(CC)CC)cc1[N+](=O)[O-])c1ccc(N(CC)CC)cc1[N+](=O)[O-] | 29% | 26.4% | 44.5% | 36.5% | 28.9% | 20.1%
CC1CC(=O)Nc2ncccc2N1 (stereo unspecified) | 5.75% | -4.2% | 4.2% | -28.6% | 8.05% | -9.45%
NNC(=O)CCCCCCO | 5.3% | 16.3% | 10.1% | 27.6% | 18.3% | 7.45%
Nc1nc2c(ncn2Cc2ccc(Cl)c(Cl)c2)c(=O)[nH]1 | -5.1% | -7.4% | -1.65% | -10.1% | -0.5% | 2.55%
O=[N+]([O-])c1ccc(Oc2ccc(S(=O)(=O)O)cc2)cc1 | 13.8% | 6.5% | -4.35% | 7.4% | 6.6% | 2.5%
CCn1c(=O)c2ccccc2c2cc([N+](=O)[O-])ccc21 | 7.65% | 18.1% | 2.75% | 17.1% | 12.2% | -2.7%

Reference: PubChem BioAssay (NCI)
